Values joined by “and” are separate entries in the source; they are usually repeats but may differ in a detail not shown here. Equal values may be shown once. Among all 5,500 compounds or so, about 2,000 (36%) were called active. Roughly 18% stayed inconclusive and do not appear here. Cut-off read from the data, not from the text of the source: active = normalized growth mostly below about 0.91 (no sharp cut-off); inconclusive = no clear call, values can overlap the other calls; inactive = mostly above about 0.92. This is one part of the list.
Assay: chemical genetic growth profiling, strain panel (AID 1159580);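 note: tested at 20 µM; growth read once vehicle control cultures reached saturation at 30 °C; 1 = growth at the plate median or of vehicle wells; lower values mean less growth of the strain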
Settings: S. cerevisiae deletion strains, growth OD

Measured: normalized growth

C[C@]12CCC(=O)C=C1CCC1C2CC[C@@]2(C)C1CC[C@@H]2O (some centres not stated)
inactive: locus YAL013W, strain DEP1, active compounds read low 1.01 | locus YAL021C, strain ccr4, active compounds read low 0.967 | locus YAL026C, strain drs2, active compounds read low 1 | locus YAL030W, strain snc1, active compounds read low 0.997 | locus YBL061C, strain skt5, active compounds read low 0.987 | locus YBR009C, strain hhf1, active compounds read low 0.99 | locus YBR021W, strain FUR4, active compounds read low 0.97 | locus YBR023C, strain chs3, active compounds read low 0.988 | locus YBR171W, strain sec66, active compounds read low 0.969 | locus YBR229C, strain ROT2, active compounds read low 1.02 | locus YBR231C, strain swc5, active compounds read low 0.99 | locus YBR279W, strain paf1, active compounds read low 0.998 | locus YCL011C, strain gbp2, active compounds read low 0.993 | locus YCL016C, strain dcc1, active compounds read low 0.988 | locus YCL029C, strain bik1, active compounds read low 1.02 | locus YCL061C, strain MRC1, active compounds read low 0.993 | locus YCL069W, strain vba3, active compounds read low 0.999 | locus YCR088W, strain abp1, active compounds read low 1 | locus YDL005C, strain med2, active compounds read low 0.989 | locus YDL035C, strain GPR1, active compounds read low 0.988 | locus YDL040C, strain nat1, active compounds read low 0.985 | locus YDL074C, strain BRE1, active compounds read low 0.995 | locus YDL101C, strain DUN1, active compounds read low 1.01 | locus YDL134C, strain PPH21, active compounds read low 1.03 | locus YDL185W, strain tfp1, active compounds read low 1.03 | locus YDL192W, strain arf1, active compounds read low 1.03 | locus YDR001C, strain nth1, active compounds read low 0.996 | locus YDR069C, strain doa4, active compounds read low 0.977 | locus YDR101C, strain arx1, active compounds read low 1.01 | locus YDR137W, strain rgp1, active compounds read low 0.96 | locus YDR150W, strain NUM1, active compounds read low 1.03 | locus YDR159W, strain sac3, active compounds read low 0.963 | locus YDR162C, strain NBP2, active compounds read low 0.996 | locus YDR195W, strain ref2 1.01 | locus YDR297W, strain sur2, active compounds read low 0.993 | locus YDR318W, strain mcm21, active compounds read low 1.02 | locus YDR334W, strain swr1, active compounds read low 1.01 | locus YDR335W, strain msn5, active compounds read low 0.989 | locus YDR388W, active compounds read low 1.03 | locus YDR392W, strain spt3, active compounds read low 0.934 | locus YDR502C, strain sam2, active compounds read low 1.01 | locus YEL003W, strain gim4, active compounds read low 0.983 | locus YEL037C, strain rad23, active compounds read low 0.994 | locus YEL061C, strain CIN8 (second series), active compounds read low 0.988 | locus YEL061C, strain CIN8, active compounds read low 1.02 | locus YER015W, strain faa2, active compounds read low 0.995 | locus YER016W, strain bim1, active compounds read low 0.989 | locus YER110C, active compounds read low 1.04 | locus YER111C, strain swi4, active compounds read low 0.986 | locus YER155C, strain BEM2 (second series), active compounds read low 0.981 | locus YER155C, strain BEM2, active compounds read low 1.01 | locus YER167W, strain BCK2, active compounds read low 1.05 | locus YFR010W, strain ubp6, active compounds read low 1 | locus YGL078C, strain dbp3, active compounds read low 0.985 | locus YGL086W, strain mad1, active compounds read low 1.03 | locus YGL167C, strain pmr1, active compounds read low 0.964 | locus YGL173C, strain kem1, active compounds read low 0.967 | locus YGL227W, strain vid30, active compounds read low 0.992 | locus YGL240W, strain doc1, active compounds read low 0.965 | locus YGL248W, strain PDE1, active compounds read low 1.02 | locus YGL253W, strain hxk2, active compounds read low 0.991 | locus YGR078C, strain PAC10, active compounds read low 1.02 | locus YGR135W, strain pre9, active compounds read low 1.01 | locus YGR229C, strain SMI1, active compounds read low 1.04 | locus YGR252W, strain gcn5, active compounds read low 1.01 | locus YHR013C, strain ard1, active compounds read low 1.02 | locus YHR027C, strain rpn1, active compounds read low 0.997 | locus YHR030C, strain SLT2, active compounds read low 1.03 and 1.13 | locus YHR079C, strain IRE1 (second series), active compounds read low 1.02 | locus YHR079C, strain IRE1, active compounds read low 0.993 | locus YHR094C, strain hxt1, active compounds read low 1.03 | locus YHR129C, strain ARP1, active compounds read low 1.03 | locus YHR142W, strain chs7, active compounds read low 0.991 | locus YHR200W, strain rpn10, active compounds read low 1.03 | locus YIL066C, strain RNR3, active compounds read low 1.01 | locus YIL073C, strain SPO22, active compounds read low 1.09 | locus YIL125W, strain kgd1, active compounds read low 1.03 | locus YIR030C, strain dcg1, active compounds read low 1.03 | locus YJL092W, strain hpr5, active compounds read low 0.997 | locus YJL095W, strain BCK1 (second series), active compounds read low 0.987 | locus YJL095W, strain BCK1, active compounds read low 1.02 and 0.998 | locus YJL115W, strain asf1, active compounds read low 0.994 | locus YJL129C, strain trk1, active compounds read low 0.963 | locus YJL134W, strain LCB3, active compounds read low 1.02 | locus YJL154C, strain vps35, active compounds read low 0.997 | locus YJL164C, strain tpk1, active compounds read low 1.01 | locus YJL166W, strain qcr8, active compounds read low 0.986 | locus YJL168C, strain set2, active compounds read low 1.02 | locus YJL187C, strain SWE1 (second series), active compounds read low 1 | locus YJL187C, strain SWE1, active compounds read low 0.992 | locus YJR043C, strain POL32, active compounds read low 1.02 | locus YJR066W, strain TOR1, active compounds read low 0.999

Source: PubChem BioAssay AID1159580 (chemical genetic matrix, 2015)
